Assay results reported in ChEMBL document CHEMBL1157539, “Thousands of chemical starting points for antimalarial lead identification” (Nature, 2010).

Each compound was assayed on Plasmodium falciparum (assay: GSK_TCMDC: Inhibition of Plasmodium falciparum 3D7 in whole red blood cells, using parasite LDH activity as an index of growth. Test compounds present at 2uM).
Format: functional
With `COc1cc(C)nc2ccc(NC(=O)c3ccc(C(=O)Nc4ccc5nc(C)cc(OC)c5c4)cc3)cc12` the Inhibition was 96%. Compound `Cc1cnc(NCC2CCCCC2)nc1N[C@@H](CO)C(=O)Nc1ccccc1.O=C(O)C(F)(F)F` has an Inhibition of 83%. `Cc1cccc(CNc2nc(C)cc(N[C@@H](Cc3ccccc3)C(=O)NCc3cccc(F)c3)n2)c1.O=C(O)C(F)(F)F` showed an Inhibition of 100%. `CC(C)C[C@H](NC(=O)c1cc(-c2ccc(C(C)(C)C)cc2)no1)C(=O)O.CC(C)C[C@H](NC(=O)c1conc1-c1ccc(C(C)(C)C)cc1)C(=O)O` was tested, and the Inhibition was 95%. `CCC(C)NC(=O)CN1CN(c2ccccc2)C2(CCN(C(=O)c3ccc(C(C)(C)C)cc3)CC2)C1=O` (stereo unspecified) showed an Inhibition of 100%. Work on `CCOc1ccccc1C1C(C(=O)C(C)(C)C)N2c3ccc(Br)cc3C=CC2C12C(=O)c1ccccc1C2=O` (stereo unspecified) yielded an Inhibition of 95%. Compound `Cl.N#Cc1ccc(CCNc2nccc(-c3cccc(CN4CCNCC4)c3)n2)cc1` has an Inhibition of 83%. In the case of `Cc1nc(C)c(C2CCC(c3ccc(Cl)cc3)CC2)c(O)c1Cl` (stereo unspecified), the Inhibition is reported as 98%. Compound `Cc1ccc(-c2ccc(NC(=O)N3CCc4cc(Br)c(N5CCN(C)CC5)cc43)cc2)cn1` has an Inhibition of 80%. `Cc1cccc2nc(-c3ccc(-c4cccc(CN5CCN(c6ccncc6)CC5)c4)cc3)[nH]c12.O=C(O)C(F)(F)F` was tested, and the Inhibition was 100%. `CCCCCCCCCc1c(C)[nH]c2ccccc2c1=O` showed an Inhibition of 97%. `CCc1c(CCNCCCCCCNCCc2ccc([N+](=O)[O-])cc2)ccc(OC)c1OC.Cl` showed an Inhibition of 100%. Compound `COc1ccc(-c2ccc(S(=O)(=O)Nc3cc4c(cc3OC(C)C)CCN(C)CC4)cc2)cc1.Cl` has an Inhibition of 98%. In the case of `Cc1cccc(C(=O)Nc2ccnc(N3CCCN(Cc4cccc(O)c4)CC3)c2)c1.O=C(O)C(F)(F)F`, the Inhibition is reported as 84%. `CCCCCCP(=O)(COc1ccc(CCN(CC(O)COc2cccc3[nH]c(C(N)=O)cc23)CC(O)COc2cccc3[nH]c(C(N)=O)cc23)cc1)OCCCC` (stereo unspecified) gave an Inhibition of 99%. With `O=[N+]([O-])c1ccc2nccnc2c1` the Inhibition was 97%. With `COc1ccc(OC)c(Cc2cnc3nc(N)[nH]c(=O)c3c2C)c1` the Inhibition was 98%. `Cc1nc(N)nc(N)c1-c1ccc(Cl)c(Cl)c1` [METOPRINE] showed an Inhibition of 95%. Compound `NS(=O)(=O)NCCCN1CCN(c2ccccc2)CC1` has an Inhibition of 90%. In the case of `COc1cc2nc(N3CCC(C(N)=O)CC3)nc(NCc3ccccc3)c2cc1OC`, the Inhibition is reported as 100%. Work on `O=C(Nc1cccnc1)c1cc(-c2cc(Cl)ccc2O)n[nH]1` yielded an Inhibition of 98%. With `O=C(Nc1cccc(CN2CCCN(Cc3ccccc3)CC2)c1)c1ccc(-c2ccccc2)cc1.O=C(O)C(F)(F)F` the Inhibition was 85%. With `O=C(NC1CC1)c1cnc(N2CCC(Cc3ccccc3)CC2)c(Cl)c1.O=C(O)C(F)(F)F` the Inhibition was 96%. Work on `CN1CCC(NCc2cccc(-c3ccc(S(=O)(=O)NCc4ccccc4)c(F)c3)c2)CC1.O=C(O)C(F)(F)F` yielded an Inhibition of 99%. `COc1ccc2nc3cc(Cl)ccc3c(NCCN(C)C)c2c1` was tested, and the Inhibition was 100%. For `Cc1ccc(C(=O)Nc2cccc(CN3CCCN(Cc4ccc(O)cc4)CC3)c2)s1.O=C(O)C(F)(F)F`, the Inhibition was 90%. For `CCN(CC)CCN(Cc1ccc(-c2ccc(C(F)(F)F)cc2)cc1)C(=O)Cn1cc(Cc2cnn(C)c2)c(=O)nc1/C=C/c1cccc(F)c1F.O=C(O)C(O)C(O)C(=O)O`, the Inhibition was 95%. With `O=C(Nc1ccc(Cn2ncc(N3CCNCC3)c(Cl)c2=O)cc1)Nc1ccc(-c2ccccc2)cc1.O=C(O)C(F)(F)F` the Inhibition was 98%. In the case of `N=C(N)Nc1nc(-c2cccc(NC(=O)NCc3ccc(OC(F)(F)F)cc3)c2)cs1`, the Inhibition is reported as 100%. `CN1CCN(CCNc2c3ccccc3nc3c2ccc2ccccc23)CC1.Cl` was tested, and the Inhibition was 100%. Compound `Cc1nnc(N2C(=N)SC(=Cc3ccc(-c4ccc(OC(F)(F)F)cc4)o3)C2=O)s1` has an Inhibition of 85%. `CCOC(=O)c1c[nH]c2c(sc3cc(OC)ccc32)c1=O` gave an Inhibition of 96%. `Cc1cc(-c2ccc(NC(=O)N3CCc4cc(Br)c(N5CCN(C)CC5)cc43)cc2)cc(C)n1` was tested, and the Inhibition was 92%. `CC(=O)Nc1ncc(C(=O)Nc2cccc(-c3ccc(-c4nc5cc(C(F)(F)F)ccc5[nH]4)cc3)c2)s1` showed an Inhibition of 100%. In the case of `COc1ccc(NC(=O)CCNc2ccnc(NCCc3ccc(F)cc3)n2)cc1.O=C(O)C(F)(F)F`, the Inhibition is reported as 94%. Work on `O=C(NC1CCCCC1)c1csc(C2CCCN(C(=O)c3ccc(O)c(-c4cccc(C(F)(F)F)c4)c3)C2)n1` (stereo unspecified) yielded an Inhibition of 96%.
